# Laboratory results: publication PMC4336329 (PLoS ONE, 2015)
# Among all 310,000 compounds or so, about 2,200 (0.71%) showed an effect of 50% or more. Effects have a minus sign here. The sample holds strong results, similar compounds and a random draw of the others, so the mix is not that of the screen.
# Molecular target: human ether-à-go-go-related gene (hERG) potassium channel (human, UniProt Q12809)
# Assay: primary screen, population patch clamp on CHO cells stably expressing hERG; higher = less effect of the substance
# Sequence of human ether-à-go-go-related gene (hERG) potassium channel (Q12809 whole entry, looked up): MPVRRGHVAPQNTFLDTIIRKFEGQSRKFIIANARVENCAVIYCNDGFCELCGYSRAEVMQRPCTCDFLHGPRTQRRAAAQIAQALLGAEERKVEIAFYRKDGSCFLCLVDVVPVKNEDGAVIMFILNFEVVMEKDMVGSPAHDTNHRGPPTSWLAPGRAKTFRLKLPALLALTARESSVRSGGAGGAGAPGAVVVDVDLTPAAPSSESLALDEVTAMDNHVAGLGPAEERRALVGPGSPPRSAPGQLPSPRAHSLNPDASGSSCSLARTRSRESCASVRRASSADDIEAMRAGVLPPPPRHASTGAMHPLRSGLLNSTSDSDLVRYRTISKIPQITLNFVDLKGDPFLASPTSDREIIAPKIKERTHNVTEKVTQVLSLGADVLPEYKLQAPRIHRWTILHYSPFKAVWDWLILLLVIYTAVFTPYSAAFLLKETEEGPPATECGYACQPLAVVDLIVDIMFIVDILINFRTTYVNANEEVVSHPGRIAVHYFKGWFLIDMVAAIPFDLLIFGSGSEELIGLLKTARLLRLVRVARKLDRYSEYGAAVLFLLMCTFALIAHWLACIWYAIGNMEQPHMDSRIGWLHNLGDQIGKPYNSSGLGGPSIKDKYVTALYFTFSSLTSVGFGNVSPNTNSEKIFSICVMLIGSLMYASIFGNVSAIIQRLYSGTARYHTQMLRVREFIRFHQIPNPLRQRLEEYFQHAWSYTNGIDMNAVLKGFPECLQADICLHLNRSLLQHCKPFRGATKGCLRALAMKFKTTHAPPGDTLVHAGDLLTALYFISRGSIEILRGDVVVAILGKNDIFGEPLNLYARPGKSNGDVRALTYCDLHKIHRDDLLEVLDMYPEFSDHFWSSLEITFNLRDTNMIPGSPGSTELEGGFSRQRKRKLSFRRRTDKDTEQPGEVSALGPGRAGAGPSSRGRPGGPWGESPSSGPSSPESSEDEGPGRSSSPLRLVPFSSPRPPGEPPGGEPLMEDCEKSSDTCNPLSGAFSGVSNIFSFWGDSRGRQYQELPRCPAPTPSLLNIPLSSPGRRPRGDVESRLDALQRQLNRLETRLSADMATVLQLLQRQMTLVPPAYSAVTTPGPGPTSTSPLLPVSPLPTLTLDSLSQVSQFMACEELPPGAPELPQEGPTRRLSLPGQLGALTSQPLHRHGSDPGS
row,SMILES,"hERG current change (%, negative = inhibition) at 1uM"
1,O=C(CCCC(=O)NCC1CCCO1)NCC1CCCO1 (stereo not drawn),3.68%
2,CCOc1ccc(NC(=O)C(=O)NCCN2CCN(C(=O)c3ccc(C)cc3)CC2)cc1,-65.5%
3,C#CCn1c(=NC(=O)c2ccccc2[N+](=O)[O-])sc2cc(S(C)(=O)=O)ccc21,13.3%
4,Cc1ccc(S(=O)(=O)N2CCCC2C(=O)Nn2cnnc2)cc1 (stereo not drawn),11.7%
5,CCOC(=O)c1cc2c(=O)n3ccccc3nc2n(Cc2ccccc2)c1=N,-68.9%
6,COc1ccc(-c2noc3c2-c2nc(-c4ccccc4C)sc2CC3)cc1,15.4%
7,COc1ccccc1CN1[C@@H](CC(=O)O)c2cc(F)ccc2S1(=O)=O,13.9%
8,CCC(C)NC(=O)C(=O)NCc1ccncc1 (stereo not drawn),10.8%
9,O=C(Nc1ccnn1C1CCN(Cc2ccc3nonc3c2)CC1)c1cccc(F)c1,-1.92%
10,Cc1ccc(-c2nn(-c3ccccc3Cl)cc2C(=O)NCC2CCCO2)cc1 (stereo not drawn),18.4%
11,O=C(Nc1ccc2c(c1)OCO2)c1cnccn1,8.63%
12,Cc1ccc(C(=O)OCC(=O)Nc2ccc(S(N)(=O)=O)cc2)c(O)c1,7.79%
13,Cc1nn(CC(=O)c2cccc(Cl)c2)c(C)c1[N+](=O)[O-],6.41%
14,C=CCn1c(C2CC2)n[nH]c1=S,1.66%
15,Cc1ccc2nc(-c3ccc4c(c3)OCCO4)cn2c1,15.7%
16,O=C(N1CCN(CCO)CC1)N1c2ccccc2C=Cc2ccccc21,13%
17,O=C(c1ccc(OC2CCN(C/C=C/c3ccc(F)cc3)CC2)cc1)N1CCCC1,-74.9%
18,COc1ccc(-c2cc(-c3cccs3)c(C#N)c(SCC(=O)NCc3ccccc3OC)n2)cc1,-3.19%
19,O=[N+]([O-])c1ccc(-n2nncc2-c2ccc(Cl)cc2)cc1,-60.4%
20,O=C(CN1CCCCC1)NCC(=O)Nc1ccc(Br)cc1C(=O)c1ccccc1,-77.2%
21,N=c1c(C(=O)NC2CCCC2)cc2c(=O)n3ccccc3nc2n1C1CCCCC1,-86.9%
